PubChem BioAssay AID1159580 (chemical genetic matrix, 2015)
The whole screen tested about 5,500 compounds, of which about 2,000 (36%) were called active. Another 18% or so got no clear call; they are omitted. The list shows a part of the results. Values without a mark were called inactive. Cut-off read from the data, not from the text of the source: active = normalized growth mostly below about 0.91 (no sharp cut-off); inconclusive = no clear call, values can overlap the other calls; inactive = mostly above about 0.92.

Experiment: chemical genetic growth profiling, strain panel (AID 1159580);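 note: tested at 20 µM; growth read once vehicle control cultures reached saturation at 30 °C; 1 = growth at the plate median or of vehicle wells; lower values mean less growth of the strain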
Conditions: growth OD
[1] = S. cerevisiae deletion strains, locus YAL013W, strain DEP1, stronger effect = lower value
[2] = S. cerevisiae deletion strains, locus YBR229C, strain ROT2, stronger effect = lower value
[3] = S. cerevisiae deletion strains, locus YDL101C, strain DUN1, stronger effect = lower value
[4] = S. cerevisiae deletion strains, locus YDR150W, strain NUM1, stronger effect = lower value
[5] = S. cerevisiae deletion strains, locus YEL061C, strain CIN8, stronger effect = lower value
[6] = S. cerevisiae deletion strains, locus YGR078C, strain PAC10, stronger effect = lower value
[7] = S. cerevisiae deletion strains, locus YHR030C, strain SLT2, stronger effect = lower value
[8] = S. cerevisiae deletion strains, locus YJR043C, strain POL32, stronger effect = lower value
[9] = S. cerevisiae deletion strains, locus YKL190W, strain CNB1, stronger effect = lower value
[10] = S. cerevisiae deletion strains, locus YLR039C, strain RIC1, stronger effect = lower value
[11] = S. cerevisiae deletion strains, locus YLR262C, strain YPT6, stronger effect = lower value
[12] = S. cerevisiae deletion strains, locus YMR307W, strain GAS1, stronger effect = lower value
[13] = S. cerevisiae deletion strains, locus YNL153C, strain GIM3, stronger effect = lower value
[14] = S. cerevisiae deletion strains, locus YNL322C, strain KRE1, stronger effect = lower value
[15] = S. cerevisiae deletion strains, locus YPL241C, strain CIN2, stronger effect = lower value
[16] = S. cerevisiae strains, strain wild type, stronger effect = lower value

Structure (SMILES): O=C(O)c1cc(O)ccc1O
- normalized growth [1]: 0.986
- normalized growth (S. cerevisiae deletion strains, locus YBR021W, strain FUR4, stronger effect = lower value): 0.948
- normalized growth [2]: 0.992
- normalized growth (S. cerevisiae deletion strains, locus YCL029C, strain bik1, stronger effect = lower value): 0.994
- normalized growth (S. cerevisiae deletion strains, locus YDL035C, strain GPR1, stronger effect = lower value): 0.995
- normalized growth (S. cerevisiae deletion strains, locus YDL074C, strain BRE1, stronger effect = lower value): 0.978
- normalized growth [3]: 0.999
- normalized growth (S. cerevisiae deletion strains, locus YDL185W, strain tfp1, stronger effect = lower value): 1
- normalized growth (S. cerevisiae deletion strains, locus YDL192W, strain arf1, stronger effect = lower value): 0.993
- normalized growth (S. cerevisiae deletion strains, locus YDR101C, strain arx1, stronger effect = lower value): 0.965
- normalized growth [4]: 0.993
- normalized growth (S. cerevisiae deletion strains, locus YDR162C, strain NBP2, stronger effect = lower value): 1.01
- normalized growth (S. cerevisiae deletion strains, locus YDR318W, strain mcm21, stronger effect = lower value): 1.01
- normalized growth (S. cerevisiae deletion strains, locus YDR388W, stronger effect = lower value): 0.989
- normalized growth (S. cerevisiae deletion strains, locus YDR502C, strain sam2, stronger effect = lower value): 0.989
- normalized growth [5]: 0.998
- normalized growth (S. cerevisiae deletion strains, locus YER110C, stronger effect = lower value): 0.981
- normalized growth (S. cerevisiae deletion strains, locus YER155C, strain BEM2, stronger effect = lower value): 0.996
- normalized growth (S. cerevisiae deletion strains, locus YER167W, strain BCK2, stronger effect = lower value): 0.988
- normalized growth (S. cerevisiae deletion strains, locus YGL078C, strain dbp3, stronger effect = lower value): 0.988
- normalized growth (S. cerevisiae deletion strains, locus YGL086W, strain mad1, stronger effect = lower value): 0.975
- normalized growth (S. cerevisiae deletion strains, locus YGL248W, strain PDE1, stronger effect = lower value): 1.02
- normalized growth [6]: 1.02
- normalized growth (S. cerevisiae deletion strains, locus YGR135W, strain pre9, stronger effect = lower value): 1.01
- normalized growth (S. cerevisiae deletion strains, locus YGR252W, strain gcn5, stronger effect = lower value): 1.12
- normalized growth [7]: 0.989
- normalized growth (S. cerevisiae deletion strains, locus YHR079C, strain IRE1 (second series), stronger effect = lower value): 0.986
- normalized growth (S. cerevisiae deletion strains, locus YHR094C, strain hxt1, stronger effect = lower value): 0.99
- normalized growth (S. cerevisiae deletion strains, locus YHR129C, strain ARP1, stronger effect = lower value): 0.994
- normalized growth (S. cerevisiae deletion strains, locus YHR200W, strain rpn10, stronger effect = lower value): 0.989
- normalized growth (S. cerevisiae deletion strains, locus YIL066C, strain RNR3, stronger effect = lower value): 0.985
- normalized growth (S. cerevisiae deletion strains, locus YIL073C, strain SPO22, stronger effect = lower value): 0.976
- normalized growth (S. cerevisiae deletion strains, locus YIL125W, strain kgd1, stronger effect = lower value): 0.987
- normalized growth (S. cerevisiae deletion strains, locus YIR030C, strain dcg1, stronger effect = lower value): 1
- normalized growth (S. cerevisiae deletion strains, locus YJL095W, strain BCK1, stronger effect = lower value): 1.03
- normalized growth (S. cerevisiae deletion strains, locus YJL134W, strain LCB3, stronger effect = lower value): 0.984
- normalized growth (S. cerevisiae deletion strains, locus YJL168C, strain set2, stronger effect = lower value): 0.998
- normalized growth (S. cerevisiae deletion strains, locus YJL187C, strain SWE1 (second series), stronger effect = lower value): 1.01
- normalized growth [8]: 1.01
- normalized growth (S. cerevisiae deletion strains, locus YKL009W, strain mrt4, stronger effect = lower value): 0.964
- normalized growth (S. cerevisiae deletion strains, locus YKL068W, stronger effect = lower value): 0.992
- normalized growth (S. cerevisiae deletion strains, locus YKL085W, strain MDH1 (second series), stronger effect = lower value): 1
- normalized growth (S. cerevisiae deletion strains, locus YKL085W, strain MDH1, stronger effect = lower value): 1
- normalized growth [9]: 0.997
- normalized growth (S. cerevisiae deletion strains, locus YKR001C, strain vps1, stronger effect = lower value): 0.985
- normalized growth [10]: 1.05
- normalized growth (S. cerevisiae deletion strains, locus YLR058C, strain SHM2, stronger effect = lower value): 1
- normalized growth (S. cerevisiae deletion strains, locus YLR102C, strain apc9, stronger effect = lower value): 0.987
- normalized growth [11]: 1.05
- normalized growth (S. cerevisiae deletion strains, locus YLR268W, strain sec22, stronger effect = lower value): 0.986
- normalized growth (S. cerevisiae deletion strains, locus YLR330W, strain CHS5, stronger effect = lower value): 0.991
- normalized growth (S. cerevisiae deletion strains, locus YLR342W, strain FKS1 (second series), stronger effect = lower value): 0.95
- normalized growth (S. cerevisiae deletion strains, locus YLR371W, strain rom2, stronger effect = lower value): 0.989
- normalized growth (S. cerevisiae deletion strains, locus YLR418C, strain cdc73, stronger effect = lower value): 1.05
- normalized growth (S. cerevisiae deletion strains, locus YML016C, strain PPZ1, stronger effect = lower value): 0.995
- normalized growth (S. cerevisiae deletion strains, locus YML032C, strain rad52, stronger effect = lower value): 1.01
- normalized growth (S. cerevisiae deletion strains, locus YML124C, strain tub3, stronger effect = lower value): 1
- normalized growth (S. cerevisiae deletion strains, locus YMR078C, strain ctf18, stronger effect = lower value): 0.992
- normalized growth (S. cerevisiae deletion strains, locus YMR223W, strain ubp8, stronger effect = lower value): 1.04
- normalized growth [12]: 1.07
- normalized growth (S. cerevisiae deletion strains, locus YNL067W, strain RPL9B, stronger effect = lower value): 1.01
- normalized growth [13]: 1.02
- normalized growth (S. cerevisiae deletion strains, locus YNL233W, strain BNI4, stronger effect = lower value): 1
- normalized growth (S. cerevisiae deletion strains, locus YNL250W, strain rad50, stronger effect = lower value): 0.976
- normalized growth (S. cerevisiae deletion strains, locus YNL271C, strain bni1, stronger effect = lower value): 0.994
- normalized growth (S. cerevisiae deletion strains, locus YNL298W, strain CLA4, stronger effect = lower value): 0.994
- normalized growth (S. cerevisiae deletion strains, locus YNL307C, strain MCK1, stronger effect = lower value): 0.98
- normalized growth [14]: 1
- normalized growth (S. cerevisiae deletion strains, locus YNR052C, strain pop2, stronger effect = lower value): 1
- normalized growth (S. cerevisiae deletion strains, locus YOL012C, strain htz1): 1.12
- normalized growth (S. cerevisiae deletion strains, locus YOL147C, strain pex11, stronger effect = lower value): 0.99
- normalized growth (S. cerevisiae deletion strains, locus YOR061W, strain CKA2, stronger effect = lower value): 0.996
- normalized growth (S. cerevisiae deletion strains, locus YOR069W, strain VPS5, stronger effect = lower value): 0.987
- normalized growth (S. cerevisiae deletion strains, locus YOR136W, strain idh2, stronger effect = lower value): 0.995
- normalized growth (S. cerevisiae deletion strains, locus YOR144C, strain elg1, stronger effect = lower value): 0.989
- normalized growth (S. cerevisiae deletion strains, locus YOR184W, strain ser1, stronger effect = lower value): 1
- normalized growth (S. cerevisiae deletion strains, locus YOR316C, strain cot1, stronger effect = lower value): 0.985
- normalized growth [15]: 1
- normalized growth (S. cerevisiae deletion strains, locus YPR119W, strain clb2, stronger effect = lower value): 0.994
- normalized growth (S. cerevisiae deletion strains, locus YPR141C, strain kar3, stronger effect = lower value): 0.981
- normalized growth (S. cerevisiae deletion strains, locus YPR163C, strain tif3, stronger effect = lower value): 0.999
- normalized growth (S. cerevisiae deletion strains, locus YPR167C, strain met16, stronger effect = lower value): 1.01
- normalized growth (S. cerevisiae deletion strains, strain wtn01, stronger effect = lower value): 0.943
- normalized growth [16]: 0.994

Structure (SMILES): Cc1ccc(Sc2nc(C)c([N+](=O)[O-])c(C)c2C#N)cc1
- normalized growth [1]: 0.969
- normalized growth [2]: 0.982
- normalized growth [3]: 0.997
- normalized growth [4]: 0.99
- normalized growth [5]: 0.934
- normalized growth [6]: 0.979
- normalized growth (S. cerevisiae deletion strains, locus YGR229C, strain SMI1, stronger effect = lower value): 0.978
- normalized growth [7]: 0.625 (active)
- normalized growth (S. cerevisiae deletion strains, locus YHR087W, strain rtc3, stronger effect = lower value): 0.975
- normalized growth [8]: 0.967
- normalized growth (S. cerevisiae deletion strains, locus YJR075W, strain HOC1, stronger effect = lower value): 0.952
- normalized growth [9]: 0.977
- normalized growth [10]: 0.664 (active)
- normalized growth (S. cerevisiae deletion strains, locus YLR058C, strain SHM2 (second series), stronger effect = lower value): 0.969
- normalized growth (S. cerevisiae deletion strains, locus YLR085C, strain ARP6, stronger effect = lower value): 0.883
- normalized growth [11]: 0.732 (active)
- normalized growth (S. cerevisiae deletion strains, locus YML094W, strain GIM5, stronger effect = lower value): 1.01
- normalized growth (S. cerevisiae deletion strains, locus YMR219W, strain ESC1, stronger effect = lower value): 0.979
- normalized growth (S. cerevisiae deletion strains, locus YMR263W, strain SAP30, stronger effect = lower value): 0.97
- normalized growth [12]: 0.763
- normalized growth [13]: 0.994
- normalized growth (S. cerevisiae deletion strains, locus YNL298W, strain CLA4 (second series), stronger effect = lower value): 0.947
- normalized growth [14]: 0.974
- normalized growth (S. cerevisiae deletion strains, locus YNR030W, strain Alg12, stronger effect = lower value): 0.965
- normalized growth (S. cerevisiae deletion strains, locus YPL055C, strain LGE1, stronger effect = lower value): 0.963
- normalized growth [15]: 1.06
- normalized growth (S. cerevisiae deletion strains, locus YPR135W, strain CTF4, stronger effect = lower value): 0.828
- normalized growth [16]: 0.974
